Compound activity: PubChem BioAssay, National Center for Advancing Translational Sciences (NCATS)
An excerpt weighted towards active compounds, which were near 11% of everything screened.
HPGD inh: qHTS Assay for Inhibitors of HPGD (15-Hydroxyprostaglandin Dehydrogenase). 15-hydroxyprostaglandin dehydrogenase [NAD(+)] (Homo sapiens), P15428. purified HPGD, NADH fluorescence kinetic, PGE2 substrate. Potency, µM, for the others: top-dose activity change, negative = inhibition, most hits filed as inhibitors. actives 4.3% (n = 150,000); further: potency means the concentration at half of the fitted maximal effect
Target sequence (P15428 whole entry, looked up): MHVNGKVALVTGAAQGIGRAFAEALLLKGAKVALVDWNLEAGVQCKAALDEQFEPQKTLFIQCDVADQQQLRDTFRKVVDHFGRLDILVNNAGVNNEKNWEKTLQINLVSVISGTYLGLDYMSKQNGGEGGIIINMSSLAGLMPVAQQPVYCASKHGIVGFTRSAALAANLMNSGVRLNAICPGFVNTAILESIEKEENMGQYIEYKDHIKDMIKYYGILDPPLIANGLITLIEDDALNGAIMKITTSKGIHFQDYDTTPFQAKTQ
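20 nM HPGD preincubated 15 min at room temperature with compound in 50 mM Tris-HCl pH 8, 0.01% Tween 20. Started with 1 mM NAD+ and 30 uM prostaglandin E2; NADH fluorescence (360/450 nm) read 5 times over 30-s intervals, last minus first.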
ALDH1A1 block: qHTS Assay for Inhibitors of Aldehyde Dehydrogenase 1 (ALDH1A1) | Aldehyde dehydrogenase 1A1 (Homo sapiens), P00352 | Purified ALDH1A1, NADH fluorescence, propionaldehyde substrate | Potency, µM (top dose mostly 75.3 µM), without a hit: at the highest dose activity, negative = inhibition, actives largely listed as inhibitors | actives 7.3% (n = 220,000) | AID 1030, 2008;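 further: potency means the concentration at half of the fitted maximal effect; plate controls were no enzyme wells and a reference inhibitor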
IMPase Li inh: qHTS Assay for Identifying the Cell-Membrane Permeable IMPase Inhibitors: Potentiation with Lithium; CHO-M1 cells, IP1 TR-FRET (IP-One), carbachol + lithium; Potency, µM (series often up to 59.4 µM), without a hit: top-dose activity, negative = IMPase inhibition, most hits filed as inhibitors; actives 0.35% (n = 210,000); AID 1457, 2008; active means well fitted curve in the direction sought with a large enough effect; inconclusive means small, poorly fitted or top-dose-only effect, or another doubt; inactive means no such curve, though single readings can be large; an effect the other way counts as inactive or inconclusive;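 further: IP1 builds up when IMPase is blocked and the TR-FRET signal falls; potency means the concentration at half of the fitted maximal effect; plate controls were basal vehicle for no effect and high inhibitor control for full effect; nearly all actives have a fitted effect of over 50% in size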
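IP1 accumulation measured by competitive TR-FRET in lysed CHO-M1 cells after 30 min compound exposure at 37C, with a small lithium addition to potentiate weak responses. Hill-equation AC50 from ratio and donor-channel data.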
PNC inhibitor: High Content Assay for Compounds that inhibit the Assembly of the Perinucleolar Compartment. PC3M PTB-GFP, PNC prevalence imaging, 16 h; hits give low values. activity change (PNC), negative = inhibition, % at 10 µM. actives 3.1% (n = 140,000);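 active means readout at or below -70, meaning at least 70% loss of cells showing the perinucleolar compartment, a nuclear body marking cancer cells; inconclusive means readout between -30 and a set limit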;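 further: plate controls were DMSO wells for no effect and camptothecin positive control wells for full effect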
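Read-out is percentage of cells bearing a perinucleolar compartment, from automated 20x imaging of fixed, Hoechst-stained PC3M PTB-GFP cells. Cells were seeded 4 h, then exposed 16 h to compound (23 nl of library stock) in duplicate plates.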
IMPase cell inh: qHTS Assay for Identifying the Cell-Membrane Permeable IMPase Inhibitors; Inositol monophosphatase 1 (Rattus norvegicus), P97697; CHO-M1 cells, IP1 accumulation, HTRF TR-FRET ratio; inhibition (IP1 accumulation), % at 46.1 µM; 120,000 tested, under 10 active; AID 901, 2007; active means well fitted curve in the direction sought with a large enough effect in the signal ratio, not every such curve was filed as active; inconclusive means small, poorly fitted or top-dose-only effect, or a change in a side signal; inactive means no such curve, though single readings can be large or run the other way; the % refers to the signal ratio;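 further: cells stimulated with carbachol in lithium chloride buffer; plate controls were DMSO basal wells for no effect and reference inhibitor wells for full effect; higher means more IMPase inhibition seen as more IP1 and lower FRET ratio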
Target sequence (P97697 whole entry, looked up): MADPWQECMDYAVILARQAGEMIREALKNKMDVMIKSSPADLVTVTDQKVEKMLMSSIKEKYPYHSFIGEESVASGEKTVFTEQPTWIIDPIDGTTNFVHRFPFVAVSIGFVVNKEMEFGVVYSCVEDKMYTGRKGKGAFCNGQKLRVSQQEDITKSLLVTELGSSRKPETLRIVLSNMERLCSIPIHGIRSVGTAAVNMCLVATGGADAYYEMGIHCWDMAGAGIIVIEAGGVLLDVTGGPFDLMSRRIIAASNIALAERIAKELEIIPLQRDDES
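Carbachol-driven Gq signalling in CHO-M1 cells (2000/well) generates IP1. Compounds that block IMPase raise IP1 and so reduce the FRET signal from Eu-anti-IP1 and d2-IP1 after a 10 min room-temperature lysis.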
ALOX12 inhib: qHTS Assay for Inhibitors of 12-hLO (12-human lipoxygenase); Polyunsaturated fatty acid lipoxygenase ALOX12 (Homo sapiens), P18054; purified 12-hLO, xylenol orange hydroperoxide absorbance; Potency, µM (doses to about 57.1 µM), inactives show top-dose activity change, negative = inhibition, actives largely listed as inhibitors; actives 0.12% (n = 150,000); active means well fitted curve in the direction sought with a large enough effect; inconclusive means small, poorly fitted or top-dose-only effect, or another doubt; inactive means no such curve, though single readings can be large; an effect the other way counts as inactive or inconclusive; further: potency means the concentration at half of the fitted maximal effect; nearly all actives have a fitted effect of over 55% in size
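Hydroperoxide formation by human 12-lipoxygenase from 40 uM arachidonic acid was followed colorimetrically via ferric-xylenol orange complex, using the 573/405 nm absorbance ratio. Enzyme concentration was 150 nM, with 30 min reaction at room temperature.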
The depositor's hits bear a star; ? = inconclusive; / = no result given; [ ] = remark or other dose. Unless noted, the call rests on the fitted dose curve; in most records, active means well fitted inhibition curve with a large enough effect (not every such curve was filed as active); inconclusive means small, poorly fitted or top-dose-only effect, or another doubt; inactive means no such curve, though single readings can be large or run the other way. Unless noted, on the % scale 0 is the no-effect control and ±100 the full control effect.

SMILES	HPGD inh	ALDH1A1 block	IMPase Li inh	PNC inhibitor	IMPase cell inh	ALOX12 inhib
CSc1nsc(SC)c1C(=O)NCCNS(=O)(=O)c1ccc(C)cc1	20µM*	25µM*	16%[38.3 µM]	?	3	?
CC(=O)Nc1cccc(NC(=O)c2sc3ncn(CC(=O)N4CCCCC4)c(=O)c3c2C)c1	-27%	0.89µM*	16%[38.3 µM]	-26	3	11%
CC(=O)N[C@@H]1C(O)OC(CO)C(O)C1O (stereo not given in full)	-13%	5%	18%	/	/	0%
CCc1ccc(N2C(=O)c3sc4nnc(C)c(=O)n4c3C2=O)cc1	-20%	5µM*	-25%[38.3 µM]	-6	3	-7%
Cn1c(-c2sc3cc(C(F)(F)F)cnc3c2-c2cccnc2)n[nH]c1=S	28µM*	?	14%[38.3 µM]	38	3	12%
COc1ccc2ncc(S(=O)(=O)c3ccccc3)c(N3CCN(c4ccccc4)CC3)c2c1	?	?	13%	-7	/	-4%
O=C(C1CCN(S(=O)(=O)c2cnc[nH]2)CC1)N(CCc1ccccc1)Cc1ccccc1	/	-3%	-7%	/	/	/
CCC(C)(C(=O)NC1CCCC1)N(Cc1cccs1)C(=O)Cc1cccs1 (stereo not given)	4%	-6%	34%[38.3 µM]	15	11	-4%
Cc1ccc2nc(NC(=O)Cc3cccs3)sc2c1	-21%	7.9µM*	24%[38.3 µM]	50	-2	1%
Cc1ccc(NC2=C(CC(=O)O)C(c3ccc(F)cc3)N(c3ccc(C)cc3)C2=O)cc1 (stereo not given)	/	/	/	/	4	/
CC1CCCCN1C(=O)CSc1nnc(-c2cccnc2)n1C1CCCCC1 (stereo not given)	25µM*	-1%	-1%[38.3 µM]	36	-3	-2%
Cc1cc(NC(=O)CSc2n[nH]c(-c3cccs3)n2)no1	14µM*	5%	1%[38.3 µM]	?	8	-2%
COC(=O)Cn1c(=NC(=O)c2ccc(Cl)s2)sc2cc(C)ccc21	?	?	-27%	-119*	/	3%
CC(=O)N1CCC[C@@]2(CCN(c3ncccn3)C2)C1	-21%	-4%	4%	/	/	4%
CC1(C)OC2CC(=O)OCC23C1CC(=O)C1(C)C3CC[C@@]2(C)[C@H](c3ccoc3)OC(=O)C3OC312 (stereo not given in full)	-9%	12%	6%	/	/	-3%[0.00818 µM]
O=C(Cc1cccs1)N1CCC(c2nc3c(nnn3Cc3ccc(F)cc3)c(=O)[nH]2)CC1	14µM*	-6%	-12%[38.3 µM]	?	4	-12%
COCCn1c(=O)c2cc3c(=O)n(CCOC)c(=O)c3cc2c1=O	-6%	18µM*	21%[38.3 µM]	-26	-1	2%
COc1ccc(NS(=O)(=O)c2ccc(N3CCOCC3)c(NC(=O)c3ccc(OC)cc3)c2)cc1	-6%	9%	10%	?	/	0%
CCN(CCNCC(O)COCc1ccc(Cl)cc1)c1cccc(C)c1 (stereo not given)	/	?	1%	/	/	/
CCOC(=O)c1c(C)n(C)c2ccc(OCC(O)CN3C(=O)c4ccccc4S3(=O)=O)cc12 (stereo not given)	-16%	2.5µM*	9%	34	-3	-3%
Cc1noc(NS(=O)(=O)c2ccc(NC(=O)CSc3nc4c(cc3C#N)CCCCC4)cc2)c1C	28µM*	-4%	-6%[38.3 µM]	1	-1	-8%
COCCN1CCN(Cc2nc(Cc3ccc(OC)c(OC)c3)no2)CC1	/	0%	-2%	/	/	/
Cc1cc(Cl)c(OCCOCCN2CCCCC2)c(Br)c1	-12%	?	11%	-102*	/	-6%
O=C(O)c1cccc(Cl)c1Cl	-9%	4%	13%	/	/	4%
Cc1cc(SC(C)C(=O)O)nc2ccccc12 (stereo not given)	/	-14%	?	/	/	/
SMILES	HPGD inh	ALDH1A1 block	IMPase Li inh	PNC inhibitor	IMPase cell inh	ALOX12 inhib
Nc1cc(C(=O)O)ccc1N1CCCCC1	-26%	3%	1%	-100*	8	2%
O=c1[nH]c(=S)[nH]nc1Cc1ccccc1	28µM*	?	4%[38.3 µM]	21	-6	-2%
COc1ccc(C2CC(=O)N3CN(Cc4ccco4)CSC3=C2C#N)cc1 (stereo not given)	13µM*	10µM*	-7%[38.3 µM]	13	-7	-16%
N#C/C(=C/c1ccc(N2CCOCC2)o1)c1ccc(Cl)cc1	?	13µM*	44%[38.3 µM]	?	4	?
Cc1ccc(-n2c(O)c(C=Nc3ccccc3-c3n[nH]c(=S)[nH]c3=O)c3ccccc3c2=O)cc1C	/	3.5µM*	6%	/	/	/
Cc1cccc(NC(=O)CCCN2C(=O)c3ccccc3C2=O)n1	-6%	-1%	0%[38.3 µM]	28	0	2%
CC(C)CC(=O)Nc1cc([N+](=O)[O-])ccc1Cl	-8%	2%	3%[38.3 µM]	-20	-5	-7%
COc1ccc(Oc2ncc3nc(-c4cccs4)c(=O)n(C)c3n2)cc1	-18%	?	-2%	/	/	-1%
COc1cc2[nH]c(=O)n3nc(-c4ccccc4)nc3c2cc1OC	?	?	16%	-100*	1	3%
CCCCOc1ccc2c(c1)C(=O)c1cc(O)ccc1-2	/	40µM*	-6%	/	/	/
CC1CCN(C(=O)c2ccc(S(=O)(=O)Cc3cccc(F)c3)c([N+](=O)[O-])c2)CC1	-25%	25µM*	2%	7	/	-1%
CCNc1sc(C(=O)c2cccs2)c(N)c1C#N	-20%	8.9µM*	10%[38.3 µM]	20	1	-29%
O=C(NCO)c1cccnc1	-9%	13%	6%	/	/	7%
Cc1ccccc1-n1c(=O)cc(N2CCc3ccccc32)[nH]c1=O	-21%	?	23%[38.3 µM]	-108*	-1	4%
CCOC(=O)C1CCCN(CC(=O)N2CCCc3c2c(=O)oc2ccc(OCc4ccccc4)cc32)C1 (stereo not given)	/	/	/	/	-1	/
CCOC(=O)CN1C(=O)N[C@@H](c2cccc(C(F)(F)F)c2)[C@H](C(=O)OC)[C@H]1C	-3%	6%[13.5 µM]	5%	/	/	1%[11.4 µM]
O=C(NCCN1CCCCC1)c1ccc(Cc2nc3ccccc3[nH]2)cc1	-6%	6%	/	/	/	-1%
CC1=C(C)NC(=S)SC1	?	22µM*	-5%[38.3 µM]	46	6	-6%
COc1ccc(N2CCN(C(=O)CCc3ccc(S(=O)(=O)NCC(C)C)cc3)CC2)cc1	-2%	13µM*	4%	?	3	8%
Cc1ccc(NC2=C(NC(=O)c3ccccc3)C(=O)c3ccccc3C2=O)cc1Cl	20µM*	20µM*	14%	-22	19	-2%
Cc1ccc(C(=O)CSc2nnc(-c3ccncc3)n2C)cc1	/	10%	2%	/	/	/
